# Data published in the OligoGym collection.
# Target: OSBP2
# Assay: pooled miR-30 sensor sort-seq; sequence = guide strand
# Details: shRNA
# Also: reference of the scale not given here.
row,Sequence,sensor-assay potency score (higher = more potent)
1,TTGGAGAACACGTAGTGCGCAG,-0.163
2,TTCTCTTCCTCCGAGCTGCAGC,-0.929
3,TAAGTGGATGGCACCTAGCGGC,-0.606
4,TTCAGTACTAAATTGAGTGCAT,0.314
5,ATCTAGTACATTGTCTGCTGAG,-0.399
6,TAGGAGGACACAGAGAAGGCGG,-0.227
7,TTGACTTTGGATGAACCCTTGG,-0.284
8,TCTAGTACATTGTCTGCTGAGC,-0.715
9,TTGATCATAGCATTGGATGTGA,0.46
10,TTGTGAACAGTTGAGGTGCTCT,-0.621
11,TTGCCCAGCACGAACCAGCGGC,-0.788
12,TACACTGTCTTCTGCTTCCCGT,-0.671

# Target: OSBPL11
# Assay: as above
# Details: shRNA
row,Sequence,sensor-assay potency score (higher = more potent)
1,TTTACCACTTTGGTCTTGCTGC,-0.424
2,TTCTTTACCACTTTGGTCTTGC,0.433
3,TTGTGCTTTACTTCAGCTGTAA,-0.271
4,AATAGCTTCAGTATGATGCTGT,0.478
